Molecules are shown by their SMILES. This is part of a sample that, as a whole, favours compounds with a hit. Of some 79,000 tested, about 15% had one in any assay. Unmarked numbers belong to inactive results. The source made the active and inactive calls. Rule as the data show it: active = growth inhibition above about 70%; inactive = the rest.

Assay [1] is described as follows: NCI Yeast Anticancer Drug Screen. Data for the rad50 strain (AID 155).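 Also: 0% = growth of vehicle-only cultures of the same strain.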 The conditions noted are these: S. cerevisiae rad50 strain growth inhibition; at 50.0 µM; hits give high values. In outline: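 Relative growth inhibition (compound vs vehicle) was measured in yeast with a defined repair-gene alteration.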
A short description of assay [2]: NCI Yeast Anticancer Drug Screen. Data for the mec2-1 strain (AID 157). The conditions noted are these: S. cerevisiae mec2-1 strain, at 50.0 µM, hits give high values. In outline: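 Mutant yeast (mec2-1) grown with compound; growth inhibition relative to vehicle control reported.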
Assay [3] can be described thus: NCI Yeast Anticancer Drug Screen. Data for the sgs1 mgt1 strain (AID 161).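 Also: 0% = growth of cultures given vehicle only.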 The conditions noted are these: S. cerevisiae sgs1 mgt1 strain, at 50.0 µM, hits give high values. The method in brief:
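This yeast growth screen uses a strain with defined DNA-repair lesions; compound-treated growth is compared with vehicle-treated growth.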

Assay [4] is described as follows: NCI Yeast Anticancer Drug Screen. Data for the cln2 rad14 strain (AID 165).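 Also: 0% = growth equal to vehicle treated cultures.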 Particulars: S. cerevisiae cln2 rad14 strain, at 50.0 µM, hits give high values. The method in brief: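 Readout is yeast growth inhibition versus vehicle-treated controls, using a strain with cln2 and rad14 alterations exposed to compound.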
Assay [5] is described as follows: NCI Yeast Anticancer Drug Screen. Data for the bub3 strain (AID 167). Particulars: S. cerevisiae bub3 mutant strain, at 50.0 µM, hits give high values. The method in brief: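 Screening used yeast with an engineered genetic alteration affecting cell cycle control. Compound-exposed cultures were compared with vehicle cultures, and reduced growth was taken as inhibition.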

Assay [6] is described as follows: NCI Yeast Anticancer Drug Screen. Data for the mlh1 rad18 strain (AID 175). The conditions noted are these: S. cerevisiae mlh1 rad18 strain growth inhibition; at 50.0 µM; hits give high values. The method in brief:
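Genetically defined yeast (DNA repair-deficient) exposed to compounds; growth inhibition determined relative to vehicle.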

Consider `CCN(CC)CCCN1CC(=O)N2CCCCN2C(=O)C1`, for which the growth inhibition is 28.8% in assay [1]; -3.6% in assay [2]; 13.4% in assay [3]; 6.15% in assay [4]; 3.05% in assay [5]; 8.9% in assay [6].

Regarding `CCOC(=O)c1ccc(N(CC(O)CN)S(=O)(=O)c2ccc(C)cc2)cc1` (stereo not drawn), the growth inhibition in assay [1] is 5.7%; in assay [2] it was -9.5%; in assay [3] it was -11.2%; in assay [4], 4.15%; in assay [5], 3.5%; in assay [6], -1.5%.

As for `CCN(CCO)CC(O)Cn1cnc2c(N)ncnc21` (stereo not drawn) (tested in a mixture with another compound), the growth inhibition was -10.6% in assay [1]; 26.2% in assay [2]; -11.8% in assay [3]; 31.4% in assay [4]; -1.95% in assay [5]; 17.4% in assay [6].

For `CC1=C(C#[N+][O-])C(C)(C)CCC1`, the growth inhibition in assay [1] was 1.05%; in assay [2], 5.1%; in assay [3] it was -2.9%; in assay [4] it was 10.1%; in assay [5], -23.9%; in assay [6], -16.2%.

`C=CC1CNCCC1CCC(=O)c1ccnc2ccc(OC)cc12` (stereo not drawn): the growth inhibition is 7.75% in assay [1]; -9.6% in assay [2]; -1.2% in assay [3]; 5.85% in assay [4]; 1.15% in assay [5]; 4.4% in assay [6].

As for `CO[C@@]12C[C@@H](C)C3=CCC(C)=C3CC1=C(C)C(=O)O2`, the growth inhibition in assay [1] is 8.9%; in assay [2], -4.05%; in assay [3], 16.6%; in assay [4] it was 2.9%; in assay [5], 26.4%; in assay [6] it was -68.3%.

Turning to `CCOC(=O)CCCOc1ccccc1`, the growth inhibition in assay [1] is 24.4%; in assay [2], -2.95%; in assay [3], -9.55%; in assay [4], 7.6%; in assay [5], 16.1%; in assay [6], 19.7%.

With `O=C1ON=C(c2ccccc2)/C1=C\C=C\c1ccccc1`, the growth inhibition is 18.2% in assay [1]; 9.9% in assay [2]; 1.45% in assay [3]; 23.1% in assay [4]; 35.6% in assay [5]; 14.5% in assay [6].

Take `CC(C)(C)c1cc(C(=S)N2CCN(C(=S)c3cc(C(C)(C)C)c(O)c(C(C)(C)C)c3)CC2)cc(C(C)(C)C)c1O`: the growth inhibition in assay [1] was 4.05%; in assay [2] it was -10.7%; in assay [3], -10.9%; in assay [4], -48.5%; in assay [5] it was 2.45%; in assay [6], -16.9%.

In the case of `CC1CCC2(C)CCC3(C)C(=CCC4C5(C)CCC(O)C(C)(C)C5CCC43C)C2C1C` (stereo not drawn) (tested in a mixture with another compound), the growth inhibition in assay [1] is 23.8%; in assay [2] it was -20.8%; in assay [3], 9.95%; in assay [4] it was -5.8%; in assay [5], 0.6%; in assay [6], 17.1%.

`Nc1cc(=O)[nH]c(SC2OC(CO)C(O)C2O)n1` (stereo not drawn): the growth inhibition is 29.1% in assay [1]; -9.6% in assay [2]; 9% in assay [3]; -44.1% in assay [4]; 0.1% in assay [5]; 17.6% in assay [6].

Turning to `Cn1c2ccccc2c(=O)c2c(O)cc3c(c21)CC(C1(C)CO1)O3` (stereo not drawn), the growth inhibition in assay [1] is 86.2% (active); in assay [2], 79.6% (active); in assay [3], 72% (active); in assay [4] it was 80.7% (active); in assay [5] it was 42.5%; in assay [6], 83.1% (active).

Consider `COC1(OC)N=C(N)C2(C#N)C(C)CC(=O)N(N(C)C)C12C#N` (stereo not drawn), for which the growth inhibition was 7.15% in assay [1]; 6.1% in assay [2]; -27.4% in assay [3]; -2.7% in assay [4]; -37.4% in assay [5]; -34.9% in assay [6].

In the case of `N#CC(CCc1nc(N)nc(N)n1)(CCc1nc(N)nc(N)n1)c1ccccc1`, the growth inhibition in assay [1] was -6.7%; in assay [2] it was -19.1%; in assay [3], 1.9%; in assay [4] it was -45.7%; in assay [5] it was -1.2%; in assay [6], -14.9%.

Regarding `O=c1[nH]c(=O)c2nc3cc(-c4ccc5nc6[nH]c(=O)[nH]c(=O)c6nc5c4)ccc3nc2[nH]1`, the growth inhibition in assay [1] was 14.2%; in assay [2] it was 12.1%; in assay [3] it was 12.4%; in assay [4] it was 54%; in assay [5], 2.65%; in assay [6], 7%.

As for `CC1CC(=O)Oc2cc(O)c(O)cc21` (stereo not drawn), the growth inhibition in assay [1] was 11.8%; in assay [2] it was 7.9%; in assay [3] it was 7.3%; in assay [4], 4.4%; in assay [5] it was 14.9%; in assay [6], 16.9%.

As to `CC(C)(C)OC(=O)N(CCCN)CCCCN(CCCN)C(=O)OC(C)(C)C`, the growth inhibition in assay [1] is 8.45%; in assay [2], -9.5%; in assay [3], 5.25%; in assay [4], 12.8%; in assay [5], -5.55%; in assay [6], -62%.

In the case of `CSc1c(S(C)=O)[nH]c2cc(Br)cc(Br)c12` (stereo not drawn), the growth inhibition in assay [1] was 84.2% (active); in assay [2], 89.3% (active); in assay [3], 88.7% (active); in assay [4] it was 71.6% (active); in assay [5], 89.4% (active); in assay [6] it was 85.2% (active).

For the compound `CCCCOC1CCC(O)C2CCCCC12` (stereo not drawn), the growth inhibition in assay [1] is 5.15%; in assay [2], -2.5%; in assay [3], -1.9%; in assay [4], -0.7%; in assay [5], -0.95%; in assay [6] it was 9.85%.

Turning to `COc1ccc(C(O)/C(=C/n2ccnc2)c2ccccc2)cc1OC` (stereo not drawn), the growth inhibition in assay [1] is -23.8%; in assay [2], -17.8%; in assay [3] it was -15.6%; in assay [4], -5.85%; in assay [5], -7.65%; in assay [6], -25.2%.

On to `NC(CSCc1ccccc1)P(=O)(O)O` (stereo not drawn), for which the growth inhibition in assay [1] was 8.35%; in assay [2], 0.55%; in assay [3] it was 0.2%; in assay [4], -7.45%; in assay [5], -2.45%; in assay [6] it was -1.55%.

Turning to `CC(=O)N/N=C(\N)c1nc2c(n3nc(C)nc13)CCCC2`, the growth inhibition in assay [1] was -17.6%; in assay [2], -19%; in assay [3] it was -1.2%; in assay [4], -18.4%; in assay [5], -5.05%; in assay [6], 5.5%.

As to `CC1(C)CC(=O)C(CC2=C(N)CC(C)(C)CC2=O)=C(N)C1`, the growth inhibition is 1.8% in assay [1]; 5.8% in assay [2]; 9.9% in assay [3]; -13.3% in assay [4]; 10.6% in assay [5]; 31.7% in assay [6].

For the compound `c1ccc(-c2coc(-c3ccccc3)n2)cc1`, the growth inhibition in assay [1] was 1.15%; in assay [2], 8.65%; in assay [3], 3.25%; in assay [4], -2%; in assay [5] it was -5.15%; in assay [6], -10.2%.

In the case of `COc1cc2c(c(C3(O)C(=O)N(C)c4ccccc43)c1OC)OCO2` (stereo not drawn), the growth inhibition is 1.95% in assay [1]; -12.4% in assay [2]; 12.8% in assay [3]; -53.1% in assay [4]; -52.6% in assay [5]; 4.9% in assay [6].

For the compound `CC(C1CCCC1=O)C1CCCC1=O` (stereo not drawn), the growth inhibition in assay [1] is -1.1%; in assay [2], -17.8%; in assay [3], -5.05%; in assay [4], 5.35%; in assay [5], -11.9%; in assay [6], -10.4%.

Regarding `O/N=C1\CCc2nonc2\C1=N/Nc1ccccc1`, the growth inhibition was -2.05% in assay [1]; 2.8% in assay [2]; -2.35% in assay [3]; 1.45% in assay [4]; 7% in assay [5]; -1.9% in assay [6].

In the case of `CCCCCCCCCCCCCCCC1=NN(c2ccc([N+](=O)[O-])cc2)C(=O)C1`, the growth inhibition was 14.9% in assay [1]; -3.8% in assay [2]; -25.8% in assay [3]; -8.4% in assay [4]; 1.3% in assay [5]; 0.75% in assay [6].

Turning to `Cc1ccc(N2CCCCN(c3ccc(C)cc3)/C(c3ccccc3)=C\2c2ccccc2)cc1`, the growth inhibition in assay [1] was -8.55%; in assay [2], -7.3%; in assay [3] it was -7%; in assay [4] it was -8.2%; in assay [5], -1.35%; in assay [6] it was -29.9%.

With `COc1ccc(NC(C)c2ccncc2)cc1` (stereo not drawn), the growth inhibition is -17.8% in assay [1]; -16% in assay [2]; -29% in assay [3]; -9.95% in assay [4]; -9.9% in assay [5]; -46% in assay [6].

For `COC1(C2COc3cc(OCc4ccccc4)ccc3C2=O)C=C2OCOC2=CC1=O` (stereo not drawn), the growth inhibition was -16.6% in assay [1]; -18% in assay [2]; -6.6% in assay [3]; -33% in assay [4]; 9.45% in assay [5]; -4.75% in assay [6].

Take `O=S1(=O)OCCOS(=O)(=O)C1(F)Br`: the growth inhibition in assay [1] is -38.4%; in assay [2], -4.7%; in assay [3], -19.6%; in assay [4], -8%; in assay [5], -20.6%; in assay [6] it was -29.8%.

As for `COC(=O)C1=C(C)N(NC(N)=O)C2(N)N(NC(N)=O)C(C)=C(C(=O)OC)C12C#N` (stereo not drawn), the growth inhibition in assay [1] is -23.5%; in assay [2], -11.6%; in assay [3], -44.6%; in assay [4], 5.8%; in assay [5], 2.55%; in assay [6], -16.4%.

Regarding `CCN(CC)CC(C)(C)C=O`, the growth inhibition in assay [1] is 26.9%; in assay [2], -19.8%; in assay [3], 20.8%; in assay [4], 4.3%; in assay [5], -7.55%; in assay [6], 15.1%.

In the case of `Cc1ccc(CC(=O)N(C)C)c([N+](=O)[O-])c1`, the growth inhibition is -9.5% in assay [1]; -7.15% in assay [2]; -1% in assay [3]; 0.95% in assay [4]; -8.45% in assay [5]; -25.1% in assay [6].

In the case of `C/C=C(/C)c1ccccc1`, the growth inhibition in assay [1] is -5.1%; in assay [2] it was 1.8%; in assay [3] it was -1.1%; in assay [4] it was 10.4%; in assay [5], 4.55%; in assay [6], 24.6%.

As for `Clc1ccc(CCn2ccc3ccccc32)c(Cl)c1`, the growth inhibition in assay [1] is -12.6%; in assay [2] it was -10%; in assay [3] it was 0.05%; in assay [4], 7.2%; in assay [5], 16.9%; in assay [6], 4.35%.

For the compound `O=C1NC(Cc2ccccc2)C(=O)N2CCCC12` (stereo not drawn), the growth inhibition in assay [1] was 2.55%; in assay [2] it was -6.75%; in assay [3] it was -12.2%; in assay [4] it was -18.1%; in assay [5], -1.15%; in assay [6], 3.35%.

Source of the values: PubChem BioAssay (NCI).
